Test results published in PubChem BioAssay (NCI).
Compounds without any hit were thinned out: in the full panel of roughly 79,000, 15% have a hit. No stated cut-off is given here; in the data, active means growth inhibition above about 70%; inactive means the rest.

Legend:
[1] = NCI Yeast Anticancer Drug Screen. Data for the rad50 strain (AID 155);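 further: 0% = growth of vehicle-only cultures of the same strain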; settings: S. cerevisiae rad50 strain growth inhibition; at 50.0 µM; stronger effect = higher value
How it was run: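 Growth of the mutant yeast was measured after compound exposure and referenced to vehicle-treated cultures.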

[2] = NCI Yeast Anticancer Drug Screen. Data for the mec2-1 strain (AID 157); settings: S. cerevisiae mec2-1 strain, at 50.0 µM, stronger effect = higher value
How it was run: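 Growth inhibition is read against vehicle-treated controls after compound exposure of the mec2-1 yeast strain, which is defective in DNA damage repair or cell cycle control.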

[3] = NCI Yeast Anticancer Drug Screen. Data for the sgs1 mgt1 strain (AID 161);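 further: 0% = growth of cultures given vehicle only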; settings: S. cerevisiae sgs1 mgt1 strain, at 50.0 µM, stronger effect = higher value
How it was run: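 Compounds are added to genetically altered yeast, and growth is compared with cultures given vehicle alone to give percent inhibition.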

[4] = NCI Yeast Anticancer Drug Screen. Data for the cln2 rad14 strain (AID 165);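 further: 0% = growth equal to vehicle treated cultures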; settings: S. cerevisiae cln2 rad14 strain, at 50.0 µM, stronger effect = higher value
How it was run: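 Growth inhibition, relative to vehicle-treated controls, is the read-out. The test organism is a yeast strain with defined genetic alterations, cln2 rad14.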

[5] = NCI Yeast Anticancer Drug Screen. Data for the bub3 strain (AID 167); settings: S. cerevisiae bub3 mutant strain, at 50.0 µM, stronger effect = higher value
How it was run: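 Whole-cell yeast assay. The mutant strain was incubated with compounds, and growth inhibition was determined by comparison with vehicle-treated cells.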

[6] = NCI Yeast Anticancer Drug Screen. Data for the mlh1 rad18 strain (AID 175); settings: S. cerevisiae mlh1 rad18 strain growth inhibition; at 50.0 µM; stronger effect = higher value
How it was run: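 Cells of a genetically altered yeast strain, deficient in DNA damage repair, were treated with compound. Their growth was then compared with that of vehicle-treated cultures to give inhibition.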

Measured: growth inhibition

O=C(Cc1ccccc1)NC(CSCc1ccccc1)C(=O)O (stereo unspecified)
inactive: [1] 9.85% | [2] 19.2% | [3] -15% | [4] -39.1% | [5] 10.8% | [6] 40.2%

Cc1ccc(C(=O)CC2(O)C(=O)Nc3ccccc32)cc1 (stereo unspecified)
inactive: [1] 25.4% | [2] 17.4% | [3] 22.4% | [4] 16.9% | [5] 14.3% | [6] 20.9%

Cc1ccc2c(c1)C(=O)c1cc(C)cc(C(=O)O)c1-2
inactive: [1] -22.6% | [2] -5.05% | [3] 4.5% | [4] -40% | [5] 1.65% | [6] -16.7%

c1ccc(-c2cccc(-c3ccccc3)n2)cc1
inactive: [1] 20.5% | [2] 33.9% | [3] -1.4% | [4] -10.8% | [5] -24.3% | [6] 28.7%

Cc1ccccc1N1CCOS(=O)OC(C)C1 (stereo unspecified)
inactive: [1] -3.6% | [2] 23.7% | [3] 64.8% | [4] 39.9% | [5] 55.3% | [6] 57.5%

COc1ccc2[nH]c3c4c(c(C)cc3c2c1)OC(C)(C)C=C4
inactive: [1] 16.2% | [2] -5.75% | [3] -4.05% | [4] -43.3% | [5] -16.6% | [6] -6.15%

O=C1C(O)=C(Cl)C(=O)C(O)=C1Cl.[Zn+2]
inactive: [1] -40.5% | [2] -25.8% | [3] -10.2% | [4] -9.1% | [5] -16.9% | [6] -26.8%

Cc1cccc(NC(=O)c2ccc(Cl)c(Cl)c2)c1
inactive: [1] 11.3% | [2] 13.7% | [3] -0.25% | [4] -65.6% | [5] 30.4% | [6] -8.65%

CCC/C(=C(\C)c1ccccc1)c1ccccc1
inactive: [1] 46.1% | [2] 33.6% | [3] 37.7% | [4] 14.1% | [5] -11.5% | [6] 33.3%

COC(=O)C=Cc1ccc2nncnc2c1 (mixture of isomers)
inactive: [1] 24.1% | [2] 21.7% | [3] 8.15% | [4] 17.1% | [5] 36.4% | [6] -7.7%

CC(=O)C1CCC(CCCC(C)C)CC1 (stereo unspecified)
inactive: [1] 13.9% | [2] -2.4% | [3] -2.75% | [4] -10.4% | [5] 2.4% | [6] 6.2%

COC(=O)C(N)CSCSC (stereo unspecified)
inactive: [1] -12.8% | [2] 13% | [3] 3.7% | [4] -44% | [5] -13.8% | [6] -5.65%

CC1C2(C)OC(=N)C(C#N)(C(c3ccccc3)O2)C1(C#N)C#N (stereo unspecified)
inactive: [1] 8.7% | [2] -5.15% | [3] -13.4% | [4] 6.25% | [5] -3.2% | [6] -23.6%

COC(=O)C(C(=O)C(=O)NC1=C(Cl)C(=O)c2ccccc2C1=O)c1csc(-n2nc(-c3ccccc3)cc2-c2ccccc2)n1 (stereo unspecified)
inactive: [1] -0.4% | [2] -26.6% | [3] -14.4% | [4] 0.85% | [5] 26.1% | [6] -5.4%

C=C1C(=O)O[C@H]2C[C@@H]1C(=O)CC(C)CCCC(C)=CCC[C@@]2(C)O (stereo partly specified)
inactive: [1] 24.4% | [2] 7.65% | [3] 15.2% | [4] 11.2% | [5] -0.1% | [6] -49.4%

Nc1nc2c(c(-c3cccc(Cl)c3)n1)COC/C2=C\c1cccc(Cl)c1
inactive: [1] 26.3% | [2] 20.8% | [3] 25.2% | [4] 20.2% | [5] 25.4% | [6] 24%

CCSC(=S)S
inactive: [1] -0.35% | [2] -23% | [3] -12.2% | [4] 7.15% | [5] 0.25% | [6] -0.3%

COc1nc2c(nc(N)n2C2OC(CO)C(O)C(O)C2O)c(=O)[nH]1 (stereo unspecified)
inactive: [1] -26.4% | [2] -8% | [3] -1.5% | [4] 3.45% | [5] 0.95% | [6] 20.9%

OC(CNc1ncccn1)(c1ccccc1)c1ccccc1
inactive: [1] -0.25% | [2] -24.8% | [3] -0.7% | [4] 13% | [5] 8.8% | [6] -17.1%

COC(=O)N/N=C/c1cccnc1
inactive: [1] 2.05% | [2] -6.6% | [3] -3.05% | [4] -72.2% | [5] 9.8% | [6] -26.8%

CCOC(=O)c1ccccc1OC(=O)Oc1ccccc1C(=O)OCC
inactive: [1] 17.9% | [2] 10.2% | [3] -5.25% | [4] -23.1% | [5] -5.55% | [6] 33.9%

C1CCCN(/N=N/N2CCCCCC2)CC1
inactive: [1] -1.5% | [2] 0.4% | [3] -1.7% | [4] -19.1% | [5] 10.8% | [6] 6.65%

O=C(OCC1OC(n2cnc3c(Cl)ncnc32)C(OC(=O)c2ccccc2)C1OC(=O)c1ccccc1)c1ccccc1 (stereo unspecified)
inactive: [1] -16.6% | [2] -21.2% | [3] -13.2% | [4] 5.6% | [5] -12.8% | [6] -13.3%

COC(=O)C1CC[N-]CC1.COC(=O)C1CC[N-]CC1.[Cl][Pt+2][Cl]
inactive: [1] -0.15% | [2] 6.9% | [3] -6.8% | [4] -24.4% | [5] -4.15% | [6] 21.2%

O=[N+]([O-])c1cnc(/C=[N+](\[O-])C2CCCCC2)n1CCO
inactive: [1] 3.7% | [2] 17.6% | [3] -0.3% | [4] 13.7% | [5] 16.6% | [6] 9.8%

O=S(=O)(/C=C/c1ccc(F)cc1)Cc1ccccc1
inactive: [1] -3.2% | [2] -15.6% | [3] 0.65% | [4] 12.9% | [5] -4% | [6] 11.7%

O=C(O)C(CCl)c1ccccc1 (stereo unspecified)
inactive: [1] 7.05% | [2] -3.1% | [3] 0.4% | [4] -17.1% | [5] 9.85% | [6] 2.25%

CC(=O)Nc1[nH]ncc1C#N
inactive: [1] 3.05% | [2] -8% | [3] -0.2% | [4] -12.4% | [5] 13.3% | [6] 18%

COc1ccccc1N=Nc1c(-c2ccccc2)nn(C(N)=S)c1-c1ccccc1
inactive: [1] 35% | [2] -5.75% | [3] 19.4% | [4] 12.2% | [5] -0.05% | [6] 6.6%

COC(=O)c1nnn(-c2ccc(Cl)cc2C)c1N
inactive: [1] -17.8% | [2] -1.95% | [3] 16.7% | [4] 29.7% | [5] -15.6% | [6] 21.2%

CCOC(=O)NC(C(=O)OCC)(N1CCN(c2cc3c(cc2F)c(=O)c(C(=O)O)cn3CC)CC1)C(F)(F)F (stereo unspecified)
inactive: [1] -10.5% | [2] -25.2% | [3] -11.1% | [4] -24.4% | [5] -7.55% | [6] -5.05%

CCc1cccc(CC)c1NC(=S)NC(=O)c1ccc(Br)cc1
inactive: [1] -5.3% | [2] -1.25% | [3] -7.9% | [4] 8.3% | [5] -9.5% | [6] -9.75%

OC1(c2ccc(F)cc2)CCNCC1
inactive: [1] 21.5% | [2] -7.55% | [3] 33.9% | [4] 20.4% | [5] 19% | [6] 7.2%

Cc1cc2nc(-c3cc4cc(Cl)cc(Cl)c4oc3=O)[nH]c2cc1C
inactive: [1] 10.6% | [2] 17.8% | [3] 2.7% | [4] -5.4% | [5] 17.2% | [6] -0.4%

CCCCCCCCN1N=C(C)CCC1=O
inactive: [1] -7.55% | [2] -9.2% | [3] -0.45% | [4] -23.7% | [5] -25.7% | [6] -8.55%

Cc1cc(=O)[nH]c(-n2[nH]c(C)c(CCO)c2=O)n1
inactive: [1] -13.3% | [2] -17.2% | [3] 14.8% | [4] 19.9% | [5] -5.9% | [6] 18.4%

Brc1ccc(Br)nc1
inactive: [1] -7.6% | [2] -4.65% | [3] -10.1% | [4] 8.05% | [5] -10.1% | [6] -12.9%

O=C(C[n+]1ccccc1Br)c1ccc(I)cc1
inactive: [1] -32.9% | [2] 2% | [3] 10.3% | [4] -6.95% | [5] 17.1% | [6] 29.9%

CCSc1nc(C)c(C)c(=O)[nH]1
inactive: [1] 14.2% | [2] -10.9% | [3] 22.4% | [4] 16% | [5] 21.8% | [6] 12.8%

O=C1CSC(c2ccc([N+](=O)[O-])cc2)N1c1nncs1 (stereo unspecified)
inactive: [1] -10.9% | [2] -6.8% | [3] 7.25% | [4] -2.65% | [5] -8.7% | [6] 0.55%

CCCCNc1nc(C#N)c(N)s1
inactive: [1] 3.6% | [2] -3.35% | [3] -12.7% | [4] 11.3% | [5] 11.7% | [6] 8.55%
